Measurements: PubChem BioAssay AID463082 (The Scripps Research Institute Molecular Screening Center, 2010)
Out of some 330,000 compounds screened, about 4,900 (1.5%) were called active.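 How the source made its calls: active means inhibition above the mean inhibition across the screen plus 3 SD (cut at about 25% in these data); inactive means the rest.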 The list comes from a sample in which actives are over-represented; it also holds similar structures and randomly drawn compounds.

target: Platelet-activating factor acetylhydrolase (Homo sapiens) (UniProt Q13093); experiment: inhibition of plasma PAF acetylhydrolase – biochemical, fluorescence polarization, human, primary screen (AID 463082); conditions: recombinant pPAFAH, FP-rhodamine probe fluorescence polarization; at 3.39 µM; hits give high values;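 further: inhibitors block binding of the rhodamine activity-based probe so polarization drops; 0% = enzyme with DMSO and 100% = wells lacking pPAFAH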
Sequence (Q13093 whole entry, looked up): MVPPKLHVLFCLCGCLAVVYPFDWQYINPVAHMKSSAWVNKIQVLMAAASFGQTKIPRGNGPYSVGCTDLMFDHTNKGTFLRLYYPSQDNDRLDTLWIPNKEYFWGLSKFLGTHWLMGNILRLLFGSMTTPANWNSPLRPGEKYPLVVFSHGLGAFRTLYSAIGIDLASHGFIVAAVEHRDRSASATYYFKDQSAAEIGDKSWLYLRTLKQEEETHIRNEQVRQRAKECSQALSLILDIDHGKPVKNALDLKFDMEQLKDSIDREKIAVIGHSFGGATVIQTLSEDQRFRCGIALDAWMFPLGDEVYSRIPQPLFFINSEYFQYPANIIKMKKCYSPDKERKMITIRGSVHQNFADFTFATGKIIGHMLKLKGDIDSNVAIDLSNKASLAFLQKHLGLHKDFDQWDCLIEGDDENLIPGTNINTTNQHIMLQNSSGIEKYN

Row | SMILES | inhibition
1 | Cc1ccc(C)c(NC(=O)CCC(=O)N/N=C2/CC(=O)CC(C)(C)C2)c1 | 34.2% (active)
2 | CC1=CC=CC2=N/C(=N\S(=O)(=O)c3ccc(F)cc3F)c3ccccc3CN12 | 1.76% (inactive)
3 | CCCc1cc(=O)[nH]c(SCC(=O)c2cc(C)n(CCC)c2C)n1 | 25.1% (active)
4 | Cc1ccc(-c2ccnc3[nH]n(-c4ccccc4)c(=O)c23)cc1 | 2.79% (inactive)
5 | O=C(COC(=O)COc1cccc(F)c1)NCC1CCCCC1 | 7.16% (inactive)
6 | COc1ccc2nc(SCc3ccccc3)nc(C)c2c1 | 3.07% (inactive)
7 | O=[N+]([O-])c1ccccc1SNc1ccccn1 | 3.58% (inactive)
8 | CN(CC(=O)Nc1c(Cl)cccc1Cl)C(=O)CC1OC(=O)c2ccccc21 (configuration not stated) | 1.34% (inactive)
9 | CCCCNS(=O)(=O)c1ccc2nc(SCC(=O)Nc3cc(C)cc(C)c3)[nH]c2c1 | -1.99% (inactive)
10 | Cc1ccccc1NC(=O)c1cc(S(=O)(=O)Nc2cccc(C(=O)O)c2)ccc1Cl | 2.58% (inactive)
11 | O=C(Nc1ccc(-c2ccc3nncn3n2)cc1)C1CCCCC1 | 3.72% (inactive)
12 | CCCCOc1ccc(C(=O)NCC(=O)OCC(=O)N2CCN(S(=O)(=O)c3ccc(C)cc3C)CC2)cc1 | 28% (active)
13 | CCC(=O)c1ccc(OCC(=O)Nc2ccc(N3CCCCC3)cc2)cc1 | 3.34% (inactive)
14 | CCCCCCSc1ccc([C@@H]2[C@H]3C(=O)N(CC)C(=O)[C@H]3[C@]3(C(=O)OC)CCCCN23)cc1 | 6.84% (inactive)
15 | COCCNc1cc(-c2ccccc2)nc2cc(-c3cccc(F)c3)nn12 | -13.5% (inactive)
16 | Cc1ccc(-c2cc(C(=O)NCc3cn(C)nc3C)c3cc(Br)ccc3n2)cc1 | 2.72% (inactive)
17 | c1ccc(CSc2nnc(-c3ccco3)c(-c3ccco3)n2)cc1 | 62% (active)
18 | CCCCN(C)CCC(=O)Nc1ccc(Cl)cc1 | 1.11% (inactive)
19 | COCCN1C(=O)C(=O)/C(=C(/O)c2ccc(S(=O)(=O)N3CCOCC3)cc2)C1c1ccc(OC)c(OC)c1 (configuration not stated) | 0.25% (inactive)
20 | O=C(CCCN1C(=O)/C(=C/c2cccs2)SC1=S)Nc1ccc(O)cc1 | 1.25% (inactive)
21 | COc1ccc(CNC(=O)/C(C#N)=C/c2cccc(OC)c2OC)cc1 | -1.57% (inactive)
22 | COc1ccc(-c2n[nH]c(C)c2-c2ccccc2OC)c(O)c1 | 4.94% (inactive)
23 | C[C@H](CO)N1C[C@H](C)[C@@H](CN(C)C(=O)Nc2ccc3c(c2)OCO3)Oc2c(cccc2N(C)C)C1=O | 3.8% (inactive)
24 | O=C1C=C(c2cccc(Cl)c2O)C[C@@H](c2ccc(F)cc2)C1 | 4.07% (inactive)
25 | Cc1onc(C(=O)NN)c1-c1csc(COc2ccccc2)n1 | -3.91% (inactive)
26 | C/C=C(/C)C(=O)O[C@@H]1c2cc3c(c4c2[C@@]2(CO4)C(=O)C(OC)=C(OC)C=C2C[C@@H](C)[C@H]1C)OCO3 | -0.41% (inactive)
27 | CN(C)c1ccc(N/C=C/C(=O)C(F)(F)F)cc1 | 42.4% (active)
